# Test results reported in PubChem BioAssay (NCI).
# Where “and” joins values, the source holds several entries; their conditions need not be identical. Equal entries are not always repeated. This is part of a sample that, as a whole, favours compounds with a hit. Of some 83,000 tested, about 20% had one in any assay.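 Growth was measured after 48 h exposure to one concentration of compound in 96-well plates. Values under 10 count as active.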 Values without a mark were called inactive. Calls of active or inactive are those of the source.
# Columns and labels:
# Experiment in all cases: NCI-60 one-dose screen, 48 h (100 = growth as untreated, 0 = no growth, -100 = all killed)
# Conditions in all cases: 10 µM unless noted
# HCT-15 colon = tested on: HCT-15 colon
# HT29 colon = tested on: HT29 colon
# SNB-75 CNS = tested on: SNB-75 CNS
# SNB-19 CNS = tested on: SNB-19 CNS
# U251 CNS = tested on: U251 CNS
# PC-3 prostate = tested on: PC-3 prostate
# SK-MEL-5 melanoma = tested on: SK-MEL-5 melanoma
# UACC-62 melanoma = tested on: UACC-62 melanoma
# LOX IMVI melanoma = tested on: LOX IMVI melanoma
# SK-MEL-28 melanoma = tested on: SK-MEL-28 melanoma
# SK-MEL-2 melanoma = tested on: SK-MEL-2 melanoma
# EKVX NSCLC = tested on: EKVX NSCLC
# SN12C renal = tested on: SN12C renal
# UO-31 renal = tested on: UO-31 renal
# TK-10 renal = tested on: TK-10 renal
# ACHN renal = tested on: ACHN renal
# CAKI-1 renal = tested on: CAKI-1 renal
# A498 renal = tested on: A498 renal
# CCRF-CEM leukemia = tested on: CCRF-CEM leukemia
# MOLT-4 leukemia = tested on: MOLT-4 leukemia
SMILES,growth (HCT-15 colon),growth (HT29 colon),growth (SNB-75 CNS),growth (SNB-19 CNS),growth (U251 CNS),growth (PC-3 prostate),growth (SK-MEL-5 melanoma),growth (UACC-62 melanoma),growth (LOX IMVI melanoma),growth (SK-MEL-28 melanoma),growth (SK-MEL-2 melanoma),growth (EKVX NSCLC),growth (SN12C renal),growth (UO-31 renal),growth (TK-10 renal),growth (ACHN renal),growth (CAKI-1 renal),growth (A498 renal),growth (CCRF-CEM leukemia),growth (MOLT-4 leukemia)
CN1C(=O)/C(=C/c2ccc(C(=O)Nc3ncc(Cc4ccccc4Cl)s3)cc2)SC1=S,42.1%,69.5%,69.4%,83.3%,89.4%,77.6%,62.4%,18.1%,45.1%,74.8%,101%,75.6%,68.6%,63.5%,83.6%,52.1%,34.1%,60.7%,73.7%,82.1%
COc1ccc2c(c1)c(C(=O)c1nc(-c3cn(C)c4ccccc34)no1)cn2C,82.9%,88.8%,108%,92.8%,101%,83.8%,82.2%,76.6%,103%,93.4%,101%,103%,89.5%,77.2%,91.7%,95.9%,94.1%,87.7%,87.9%,94.2%
CN(C)CCCn1c2nc(=O)[nH]c(=O)c-2nc2cc(Cl)c(Cl)cc21,87%,20.9%,99.9%,100%,55.2%,60.2%,78.3%,97.9%,41.2%,106%,112%,103%,70.5%,80.9%,80.5%,87.8%,79%,92.1%,45.6%,64.8%
CN1CCCc2cc(/C=C3\SC(=S)N(C(Cc4ccc(O)cc4)C(=O)O)C3=O)ccc21 (stereo not given),101%,110%,89.9%,92.2%,94.7%,101%,100%,93.6%,93.8%,113%,103%,91.6%,93.3%,79.7%,102%,103%,89%,87.8%,106%,103%
C[N+]1=C(/C=C\C=C\c2ccccc2)C(C)(C)c2ccccc21,14.2%,12.3%,81.8%,27.4%,14%,30.7%,-39.7% (active),-16.1% (active),12.6%,-35.5% (active),10.9%,31.5%,-2.25% (active),39.3%,50.3%,43.8%,38.4%,61.2%,-8.67% (active),0.0688% (active)
Cc1c(CC(=O)OCCO)cc(-c2ccc(Cl)cc2)n1-c1ccccc1,94.4%,101%,65.9%,95.3%,91.7%,101%,88.8%,77.7%,94%,109%,103%,95.5%,92.4%,75.5%,115%,100%,87.6%,87.9%,99%,91.4%
CCOC(=O)c1ccc(Nc2ncnc3c2cnn3-c2cccc(F)c2)cc1,102%,103%,82.1%,96.9%,98%,97.3%,101%,92.6%,93.2%,110%,114%,97.5%,95%,72.1%,115%,96.5%,84.8%,99%,95.6%,99.2%
Cc1ccc(C(=O)c2ccc(CC(=O)N=Nc3c(O)[nH]c4ccc(OC(F)(F)F)cc34)n2C)cc1,93.3%,107%,82.1%,94%,97%,98.6%,97.3%,106%,89.8%,99.9%,95.9%,75.5%,95%,72.7%,137%,93.8%,91.1%,86.7%,99.1%,89.4%
COc1ccc2c(c1)CC[C@@H]1[C@@H]2CC[C@]2(C)C3C(=CCC4C(=O)N(c5ccccc5)C(=O)C43)C[C@@H]12 (stereo not given in full),88.5%,71.3%,79.8%,108%,87.5%,51.1%,89.9%,64.5%,83.6%,105%,95.7%,93%,108%,74.3%,105%,80.8%,71.7%,114%,66.7%,74.2%
CC12CCC(C(=O)CC1=O)C2(C)C (stereo not given),103% and 106%,108% and 109%,87.5% and 95.1%,107% and 105%,99.6% and 100%,97.2% and 104%,99.8% and 104%,102% and 106%,97.3% and 95.3%,106%,110%,97.5%,102%,88.3% and 87.1%,100% and 105%,107% and 106%,101% and 97%,93.2% and 108%,103% and 96.8%,82.6% and 96.5%
CCC(=O)Oc1cc(Cl)c(Cl)cc1Cl,103%,103%,89.6%,113%,98.1%,96.4%,105%,108%,105%,104%,103%,102%,97.9%,95.3%,98.5%,101%,99.2%,83.3%,105%,111%
CN(C)CCCn1c2c(c3ccc(N4CCNCC4)cc3c1=O)C(=O)c1ccccc1-2,-36.5% (active),-52.4% (active),22.3%,-13.9% (active),-54.1% (active),-34.7% (active),28.7%,51.8%,-90% (active),59.7%,39.6%,-39% (active),6.82% (active),2.6% (active),-0.224% (active),-10.5% (active),5.62% (active),74.3%,-4.22% (active),-21.9% (active)
O=C1C=C(Nc2ccccc2)c2ncccc2C1=O,-68.7% (active),-37% (active),-97.1% (active),-92.8% (active),-97.9% (active),-17.7% (active),-97.8% (active),-92.3% (active),-77.7% (active),-81.3% (active),-66.8% (active),-85.3% (active),-88.8% (active),-98.6% (active),-96.9% (active),-98.3% (active),-95.9% (active),-87.5% (active),-29.9% (active),-49.6% (active)
CCc1c2c(nc3ccc(OCc4ccc(B5OC(C)(C)C(C)(C)O5)cc4)cc13)-c1cc3c(c(=O)n1C2)COC(=O)[C@]3(O)CC,32.9%,10.2%,5.99% (active),8.91% (active),-8.07% (active),26.9%,-54.8% (active),-40.7% (active),-55.2% (active),32.8%,20.4%,35%,3.16% (active),-13.2% (active),39.5%,-9.99% (active),-1.75% (active),-40.3% (active),8.7% (active),8.97% (active)
